High-throughput results (PubChem)
GPR151 ag: human GPR151 activation; Q8TDV0; PathHunter beta-arrestin GPR151 cells, luminescence; AID 1508602; actives 1% (n = 650,000); activation, % at 11.2 µM; in the data active = activation above about 4.9%
MITF inh: inhibitors of human MITF; AlphaScreen MITF homodimerization, bead proximity signal; inhibition, % at 2.6 µM; actives 0.91% (n = 650,000); AID 1259374; in the data active = inhibition above about 50%
TEAD-YAP inh: TEAD-YAP interaction inhibition | HEK-TIYL cells, TEAD-Gal4/YAP UAS-luciferase luminescence | actives 1.4% (n = 640,000) | inhibition, % at 9.12 µM | AID 1259422; in the data active = inhibition above about 32%
FBW7 act: activators of human E3 ligase FBW7; AlphaScreen FBW7–phospho-cyclin E peptide binding, activator screen; actives 0.13% (n = 650,000); AID 1259310; normalized activity (activation), % at 26.1 µM; Q969H0; in the data active = normalized activity above about 1.9%;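 note: purified mutant Fbw7 with reduced substrate affinity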
Target sequence (Q969H0 whole entry, looked up): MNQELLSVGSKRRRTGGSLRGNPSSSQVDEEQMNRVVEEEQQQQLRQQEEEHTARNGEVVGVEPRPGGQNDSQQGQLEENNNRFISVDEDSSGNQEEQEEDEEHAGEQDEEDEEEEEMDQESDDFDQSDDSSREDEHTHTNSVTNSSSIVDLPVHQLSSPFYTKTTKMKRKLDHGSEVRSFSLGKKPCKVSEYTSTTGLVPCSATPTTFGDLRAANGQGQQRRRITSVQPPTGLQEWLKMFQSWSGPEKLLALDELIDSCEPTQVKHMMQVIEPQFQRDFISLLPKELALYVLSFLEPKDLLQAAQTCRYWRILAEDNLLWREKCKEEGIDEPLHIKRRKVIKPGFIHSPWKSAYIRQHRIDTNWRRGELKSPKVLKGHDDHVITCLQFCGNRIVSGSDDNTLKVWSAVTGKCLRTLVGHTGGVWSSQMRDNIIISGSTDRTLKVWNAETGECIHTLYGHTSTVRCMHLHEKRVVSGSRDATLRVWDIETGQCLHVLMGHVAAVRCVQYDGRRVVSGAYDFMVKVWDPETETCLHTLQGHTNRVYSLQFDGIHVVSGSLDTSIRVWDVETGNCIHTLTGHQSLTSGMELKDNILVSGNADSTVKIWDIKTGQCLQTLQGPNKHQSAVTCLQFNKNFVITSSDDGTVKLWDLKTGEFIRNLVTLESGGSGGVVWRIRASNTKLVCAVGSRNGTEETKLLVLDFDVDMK
GPR151 conf act: human GPR151 activation, confirmation screen; shares compounds with GPR151 ag; GPR151 PathHunter beta-arrestin cells, luminescence, 90 min; % of EA-reagent control over plate median; activation, % at 11.2 µM; 6,700 tested, under 10 active;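 active = mean percent activation across replicates above the confirmation screen cutoff of 4.91%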
GPR119 ag: activates human GPR119 in a GPR151 counter-screen; activation, % at 11.2 µM; actives 0.3% (n = 6,700); shares compounds with GPR151 ag; GPR119 PathHunter beta-arrestin cells, luminescence, 90 min; 0 = compound-well median, 100 = enzyme-acceptor control;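 active = mean percent activation in the counterscreen above 29.09%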;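 note: counterscreen on off-target GPR119 to flag nonselective hits from the GPR151 activator screen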
Large screens that a line does not name were inactive (follow-up assays come after a bar, where shown); ! = repeats disagree. Hits are enriched below; roughly 3.5% of the tested compounds scored in any of these assays.

CCc1cc2[nH]c(C(=O)OC)cc2s1	GPR151 ag 5.0 | GPR151 conf act inactive | GPR119 ag inactive
O=C(Nc1ccc(N2CCN(C(=O)c3cccs3)CC2)cc1)c1ccc([N+](=O)[O-])cc1	none
O=C1CC(C(=O)Nc2ccccc2Cl)c2ccccc21 (stereo not given)	GPR151 ag 9.4 | GPR151 conf act inactive | GPR119 ag inactive
O=C(NCc1ccccc1)c1ccc(-c2ccc(N3CCOCC3)nc2)s1	none
CCSC1=C(C#N)C(c2ccc3c(c2)OCO3)C2=C(CCCC2=O)N1 (stereo not given)	GPR151 ag 5.5 | GPR151 conf act inactive | GPR119 ag inactive
Cc1[nH]c2ccccc2c(=O)c1Br	GPR151 ag 5.6 | GPR151 conf act inactive | GPR119 ag inactive
CCOC(=O)c1ccccc1NC(=O)CN(c1ccc(Cl)c(Cl)c1)S(C)(=O)=O	GPR151 ag 18 | GPR151 conf act inactive | GPR119 ag inactive
O=C(NC1CC1)c1ccc(-c2nc(NCc3cccc(C(F)(F)F)c3)c3ncn(-c4ccsc4)c3n2)cc1	none
Cc1ccc2c(CSc3ncccn3)cc(=O)oc2c1C	none
CCOC(=O)CC1=CSC2=NC(C(F)(F)F)(C(F)(F)F)NC(=O)N12	GPR151 ag 5.6 | GPR151 conf act inactive | GPR119 ag inactive
Cc1ccc2c(c1)c(=O)c1ccccc1n2CCCC(=O)Nc1ccc(Br)cn1	GPR151 ag 17.0, TEAD-YAP inh 37.5 | GPR151 conf act inactive | GPR119 ag inactive
CC(C)c1ccccc1OCCCNC(C)(C)C	GPR151 ag 7.1 | GPR151 conf act inactive | GPR119 ag inactive
CCc1ccc2c(c1)C(c1cccnc1)=NNC(c1cccnc1)=N2	none
Cc1ccc(N(CC(=O)Nc2cccc(Cl)c2C)S(C)(=O)=O)cc1C	GPR151 ag 5.3 | GPR151 conf act inactive | GPR119 ag inactive
CCOC(=O)C1=C(Cn2ccnc2)NC(=O)NC1c1ccc(C)cc1 (stereo not given)	none
CCOc1ccc(C=Nc2ccc(C(C)=O)cc2)c(O)c1	GPR151 ag 5.6 | GPR151 conf act inactive | GPR119 ag inactive
Cc1cc(C(=O)NCC2CCCO2)c2c(C)nn(-c3ccccc3)c2n1 (stereo not given)	none
CC(C)CCNC(=O)c1cccn2c(=O)c3cc4ccccc4cc3nc12	none
CC(=O)CCc1ccc(OCCNCC(C)O)cc1 (stereo not given)	none
CS(=O)(=O)N1CCC(C(=O)N2CCC(O)(c3ccccn3)CC2)CC1	GPR151 ag 11 | GPR151 conf act inactive | GPR119 ag inactive
CCOC(=O)c1c(NC(=O)CSc2nnc(CNC(=O)Cc3ccc(OC)cc3)n2-c2ccc(OCC)cc2)sc2c1CCCC2	none
COCCNC(=O)C(=O)NCc1ccco1	none
Cc1cc2ncn(S(=O)(=O)c3ccc(S(=O)(=O)N4CCCCC4)cc3)c2cc1C	GPR151 ag 7.7 | GPR151 conf act inactive | GPR119 ag inactive
COc1ccc(NC(=O)CSc2nc3ccccc3c(=O)n2CCC(=O)NCCc2ccc(OC)c(OC)c2)c(OC)c1	none
O=C1OC(C23CC4CC(CC(C4)C2)C3)=N/C1=C\c1cc2c(cc1[N+](=O)[O-])OCO2	none
O=c1cc(-c2ccccc2[N+](=O)[O-])nc(-c2ccco2)o1	GPR151 ag 7.3 | GPR151 conf act inactive | GPR119 ag inactive
Cc1cccc(NC2SC(=O)N(c3ccc(F)cc3)C2=O)c1 (stereo not given)	GPR151 ag 5.6 | GPR151 conf act inactive | GPR119 ag inactive
O=C(Nc1ccccc1C(=O)NC1CCCCC1)c1cccc(S(=O)(=O)NC2CCCCC2)c1	none
CCCS(=O)(=O)N1CCN(C2CCCC(C)C2)CC1 (stereo not given)	none
O=[N+]([O-])c1cccc(CN2CCCCCC2)c1	none
Cc1cc(=O)nc2c3ccccc3n(CC(=O)NCCc3ccccc3)n12	none
O=C(N/N=C/c1ccc(O)cc1)c1ccccn1	none
COc1ccc(CCc2nnc(CCC(=O)NCCc3ccccc3F)o2)cc1	GPR151 ag 6.5 | GPR151 conf act inactive | GPR119 ag inactive
CS(=O)(=O)Nc1ccc(-c2ccnc(Nc3cccc(S(N)(=O)=O)c3)n2)cc1	none
COc1ccc(C(=O)NC(=S)Nc2cc(C)ccc2O)cc1	none
O=C(Nc1ccc(Cc2ccncc2)cc1)c1cccc2nccnc12	none
Cc1ccc(N=NNc2cccc([N+](=O)[O-])c2)cc1	GPR151 ag 5.9 | GPR151 conf act inactive | GPR119 ag inactive
Nc1ccccc1SC1CC(=O)N(Cc2ccccc2)C1=O (stereo not given)	GPR151 ag 7.1 | GPR151 conf act inactive | GPR119 ag inactive
COc1cc(NC(=O)c2sc3nc4n(c(=O)c3c2C)CCCC4)cc(OC)c1OC	GPR151 ag 11.7 | GPR151 conf act inactive | GPR119 ag inactive
CO[C@H]1COC(=O)C/C=C/[C@H](C)[C@@H](OC)COC(=O)[C@@H](C)COC(=O)C/C=C/[C@@H]1C	GPR151 ag 6.0 (no result: TEAD-YAP inh) | GPR151 conf act inactive | GPR119 ag inactive
CC(C)N1CCN(Cc2ccc(OCCO)cc2)CC1CCO (stereo not given)	GPR151 ag 5.2 | GPR151 conf act inactive | GPR119 ag inactive
COc1ccc(C2C3C(C)=NN=C3CC(C)(O)C2C(C)=O)cc1 (stereo not given)	GPR151 ag 6.6 | GPR151 conf act inactive | GPR119 ag inactive
O=C(CSc1ccc2nnc(-c3cccnc3)n2n1)N1CCCCC1CCn1ccnc1 (stereo not given)	GPR151 ag 7.7 | GPR151 conf act inactive | GPR119 ag inactive
Cc1cc(N2CCN(c3ncccn3)CC2)nc2ccc(NC(=O)Cc3cccs3)cc12	GPR151 ag 5.1 | GPR151 conf act inactive | GPR119 ag inactive
CCOc1ccc(-c2cnc(N)n2C)cc1	GPR151 ag 5.4 | GPR151 conf act inactive | GPR119 ag inactive
CCOC(=O)c1sc(NC(=O)c2c(F)cccc2F)nc1C	GPR151 ag 7.8 | GPR151 conf act inactive | GPR119 ag inactive
COc1ccc(N2CCN(C3CC(=O)NC3=O)CC2)cc1 (stereo not given)	GPR151 ag 6.3 | GPR151 conf act inactive | GPR119 ag inactive
COc1ccc(-n2nc3c(c2NC(=O)c2c(F)cccc2F)CS(=O)(=O)C3)cc1	GPR151 ag 7.1 | GPR151 conf act inactive | GPR119 ag inactive
O=C1[C@H]2[C@H]3[C@H](O)[C@H](O)C/C(=N\OCc4ccccc4)[C@H]3CC[C@H]2C(=O)N1C1CCCCC1	GPR151 ag 5.8 (no result: TEAD-YAP inh) | GPR151 conf act inactive | GPR119 ag inactive
CCOC(=O)c1ccccc1NC(=O)C(C)N(c1ccc(C)cc1)S(C)(=O)=O (stereo not given)	GPR151 ag 5.9 | GPR151 conf act inactive | GPR119 ag inactive
Brc1ccc(SCCc2ccncc2)cc1	GPR151 ag 12 | GPR151 conf act inactive | GPR119 ag inactive
